# Assay outcomes as filed in PubChem.
# Shown are actives, neighbours in structure and some others; about 2% of the full set was active somewhere.
# ClpP mod – qHTS Assay for Activators of ClpP; purified B. subtilis ClpP, FRET peptide cleavage, 20 min; Potency, µM (doses to about 57.5 µM), for inactives: at the highest dose activity change, negative = active; 340,000 compounds, 1.9% hits; active means well fitted falling curve with a large enough effect; inconclusive means small, poorly fitted or top-dose-only effect; inactive means no such curve, though single readings can be large or run the other way; further: potency means the concentration at half of the fitted maximal effect; the source files actives as falling curves though it sought activators and does not explain the sign; nearly all actives have a fitted effect of over 65% in size
# Target sequence (P80244 whole entry, looked up): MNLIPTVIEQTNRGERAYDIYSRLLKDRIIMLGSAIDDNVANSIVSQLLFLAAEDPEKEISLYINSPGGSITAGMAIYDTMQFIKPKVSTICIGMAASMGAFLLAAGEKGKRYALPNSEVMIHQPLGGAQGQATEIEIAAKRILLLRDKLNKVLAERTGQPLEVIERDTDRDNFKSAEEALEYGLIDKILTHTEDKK
#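 FRET quenching reversal measured ClpP activation: 10 microg/mL B. subtilis ClpP at pH 8 with the FRET-FV decapeptide, read at 430 nm after 320 nm excitation. The 20-min minus 0-min signal was scaled between DMSO/no-enzyme wells and ADEP (5.8 microM final).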
# NPSR antag – qHTS Assay for Antagonists of the Neuropeptide S Receptor: cAMP Signal Transduction. CHO-NPSR cells, cAMP TR-FRET, antagonist mode. Q6W5P4. AID 1461, 2008. Potency, µM (highest dose often 38.3 µM), inactives show at the highest dose activity change, negative = inhibition, usual class: inhibitors. 220,000 compounds, 1% hits; further: potency means the concentration at half of the fitted maximal effect; on the % scale 0 is the no-effect control and ±100 the full control effect; nearly all actives have a fitted effect of over 50% in size
# Target sequence (Q6W5P4 whole entry, looked up): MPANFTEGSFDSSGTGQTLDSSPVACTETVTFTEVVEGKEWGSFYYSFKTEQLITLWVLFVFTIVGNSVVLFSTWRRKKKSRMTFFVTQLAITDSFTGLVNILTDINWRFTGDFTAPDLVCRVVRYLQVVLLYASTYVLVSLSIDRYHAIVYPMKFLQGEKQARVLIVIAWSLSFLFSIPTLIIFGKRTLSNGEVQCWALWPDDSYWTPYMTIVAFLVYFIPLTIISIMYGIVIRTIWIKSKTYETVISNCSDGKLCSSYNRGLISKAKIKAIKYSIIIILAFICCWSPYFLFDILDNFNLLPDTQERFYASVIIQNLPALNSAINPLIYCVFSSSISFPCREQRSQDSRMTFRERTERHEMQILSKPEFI
# PKM2 activator – qHTS Assay for Activators of Human Muscle isoform 2 Pyruvate Kinase; Pyruvate kinase PKM (Homo sapiens), P14618; purified PKM2, Kinase-Glo ATP luminescence, activation; response scale: 0% is enzyme alone, no compound; Potency, µM (series often up to 57.5 µM), inactives show top-dose activation, actives largely listed as activators; 260,000 compounds, 0.34% hits; AID 1631, 2009; further: potency means the concentration at half of the fitted maximal effect; on the % scale 0 is the no-effect control and ±100 the full control effect; nearly all actives have a fitted effect of over 55% in size
#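 Purified hPK-M2 (>95%) run at intermediate activity with 0.1 mM ADP and 0.5 mM PEP in 50 mM imidazole pH 7.2, KCl, MgCl2; 1 h room temperature. ATP formed read by Kinase-Glo luminescence; normalized to uninhibited and no-enzyme controls.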
# IL2 activator – qHTS of IL-2 Activators; IL-2 activation reporter assay, cell-based qHTS; stimulated with anti-CD3/CD4/CD28 beads; in transgenic mouse T cells; activation, % (series mostly up to about 46 µM); 360,000 compounds, 0.065% hits; in the data active means activation above about 50%; inconclusive means mostly about 30% to 49%; further: 0% is about no effect
#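 Unstimulated transgenic mouse T cells; 60-min compound exposure; bead-based TCR/CD4/CD28 stimulation; 18 h culture, 37 degrees C; dual fluorescence (EGFP, DsRed) plate cytometry.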
# Starred values were filed as active, the others as inactive; ? = inconclusive; / = no result given; [ ] = another dose, or the depositor's remark. Unless noted, the call rests on the fitted dose curve; in most records, active means well fitted curve in the direction sought with a large enough effect; inconclusive means small, poorly fitted or top-dose-only effect, or another doubt; inactive means no such curve, though single readings can be large; an effect the other way counts as inactive or inconclusive.
SMILES,ClpP mod,NPSR antag,PKM2 activator,IL2 activator
COCCN(C(=O)COC(=O)Cc1coc2cc3c(cc12)CCC3)c1c(N)n(Cc2ccccc2)c(=O)[nH]c1=O,18µM*,/,/,-1
Nc1nc(N2C(=O)C3CC=CCC3C2=O)nn1-c1ccccc1 (stereo unspecified),2%,-2%[46.1 µM],-6%,-2
COc1ccc(-c2nc3cc(NC(=O)Cc4ccc(OC)c(OC)c4)ccc3o2)cc1,14µM*,-5%[46.1 µM],2%,-2
COc1cc(/C=C/C(=O)OCC(=O)Nc2nnc(-c3ccccc3)o2)cc(OC)c1OC,18µM*,/,/,-4
CCOc1ccc(-c2cc(NC(=O)c3c(F)cccc3F)c(C(=O)OC)s2)cc1,-17%,/,/,/
Cc1cccc(Cn2cc(S(=O)(=O)c3cccc(C)c3)c(=O)c3cc(F)c(N4CCOCC4)cc32)c1,-14%,/,/,/
O=C(c1ccc(F)cc1)N1CCN(c2ccc([N+](=O)[O-])cc2-n2cccc2)CC1,-3%,10µM*,1%,0
COc1ccc(C2C(C#N)=C(SC)NC3=C2C(=O)CC(C)(C)C3)cc1 (stereo unspecified),-10%,-12%[46.1 µM],-4%,0
CC(=O)Nc1ccc(C2Nc3ccccc3C(=O)N2C2CCCCC2)cc1 (stereo unspecified),28µM*,-5%[46.1 µM],4%,-1
Cc1ccc2nc(-c3ccccn3)oc2c1,6%,14%[46.1 µM],-44%,-2
O=C(COc1ccccc1)NS(=O)(=O)c1ccc(Cl)cc1,-1%,/,-1%,-1
COC(=O)Cn1c(=NC(=O)c2ccc(S(=O)(=O)N3CCc4ccccc4C3)cc2)sc2cc(OC)ccc21,-23%,-5%,-5%,1
CC(=O)NCN1CCN(CNC(C)=O)CC1,25µM*,?,27%,0
CC(Sc1nnc(-c2ccncc2)n1C)C(=O)NCC(=O)Nc1ccc(F)c(F)c1F (stereo unspecified),1%,/,/,0
O=c1c(Cl)c(Cl)cnn1Cc1ccccc1Cl,0%,6.3µM*,21%,-4
Cc1ccc(S(=O)(=O)N(C)C)cc1NC(=S)NNC(=O)C1CC1,-1%,16%,5%,5
Cc1cc(C)cc(C(=O)N2CCN=C2c2ccccc2)c1,-2%,1%,12%,-2
CCCn1nc(C(=O)Nc2ccc(S(=O)(=O)Nc3nccs3)cc2)c2ccccc2c1=O,25µM*,-18%[46.1 µM],4%,1
O=C(NCCN1CCOCC1)c1ccc(Cl)cc1O,/,/,/,3
CC1=Nc2ccccc2N=C(NC(=O)CSc2nnnn2-c2ccccc2)C1c1ccccc1 (stereo unspecified),-17%,?,-2%,0
CCOc1ccc(CCNC(=O)c2cc3cccc4c3n2CCS4)cc1,22µM*,/,/,/
COCCCNC(=O)COc1ccc(S(=O)(=O)Nc2ccccc2)cc1,-6%,-5%[46.1 µM],14µM*,0
O=C(O)CSCC(=O)NCc1ccccc1,-1%,8%[46.1 µM],0%,-1
Cc1c(Cc2ccccc2)c(=O)oc2c(O)c(O)ccc12,/,-11%,20µM*,0
O=C(NCc1ccccc1)c1ccc(-c2ccc(F)c(F)c2)c2ccoc12,5%,/,/,0
SMILES,ClpP mod,NPSR antag,PKM2 activator,IL2 activator
CCOC(=O)C1=C(CCc2ccccc2)NC(=O)NC1c1ccc(Br)cc1 (stereo unspecified),-2%,/,1%,-1
O=C(Cc1ccccc1)Nc1cccc(-c2nc3ncccc3o2)c1,28µM*,4%[46.1 µM],11%,-3
O=C1CSC(c2cn(-c3ccccc3)nc2-c2cc3ccccc3oc2=O)N1Cc1ccco1 (stereo unspecified),32µM*,-20%[46.1 µM],5%,-2
O=C(Nc1ccccc1)N1N=C(c2cccs2)CC1c1cccs1 (stereo unspecified),32µM*,-31%,-5%,0
O=C1C(Cl)=C(Nc2ccc3cn[nH]c3c2)C(=O)c2ccccc21,/,6.3µM*,-3%,-1
CCCCN1C(=O)C(CC(=O)NCCCCc2ccccc2)CC(C(=O)N(C(C)C)C(C)C)=C1C (stereo unspecified),2%,/,/,-2
O=C(CSc1nnc(-c2cccnc2)s1)Nc1ccccc1,-1%,/,14µM*,3
Cc1ccn2c(C=O)c(-c3ccc(F)cc3)c(C=O)c2c1,-1%,-37%,0%,0
CSc1cccc(NC(=O)COc2ccccc2C)c1,/,-7%,18%,1
COc1ccccc1C(=O)Nc1ccc(S(=O)(=O)Nc2cc(C)on2)cc1,25µM*,-8%[46.1 µM],3%,1
CCN(CC)c1ccc(NC(=O)c2ccc(=O)[nH]c2)cc1S(=O)(=O)Nc1ccccc1OC,/,-26%,-2%,5
COc1ccc2[nH]c(=O)c(CN(C)C(=O)COc3ccccc3)cc2c1,32µM*,-9%[46.1 µM],-1%,1
CCCCOCCOC(=O)C1OC1(C)c1ccccc1 (stereo unspecified),0%,/,/,-3
O=C(Cn1nc(Cl)nc1Cl)c1ccccc1,/,/,-4%,-1
O=C(NCC(O)c1ccccc1)c1cccc(S(=O)(=O)N2CCOCC2)c1 (stereo unspecified),32µM*,1%[46.1 µM],-1%,1
O=C(OCn1ncc(Br)c(Br)c1=O)c1ccc(F)cc1,4%,2.5µM*,3%,-1
O=C(CN1C(=O)C2(SCC(=O)N2c2ccc(Cl)cc2)c2ccccc21)NCCc1ccccc1 (stereo unspecified),1%,/,/,/
COc1cccc(NC(=O)CN(C)C(=O)c2cc(-c3ccco3)nc3ccccc23)c1,/,/,/,3
CCOC(=O)CSc1nc(C)c2cc(OC)ccc2n1,14µM*,-10%[46.1 µM],2%,0
CCN(C(=O)COC(=O)c1ccc2c(c1)OCO2)c1ccc(F)cc1,28µM*,/,/,-2
O=C1CC(O)(C(F)F)Oc2ccc3ccccc3c21 (stereo unspecified),25µM*,-7%[46.1 µM],0%,-3
COC(=O)c1ccccc1NC(=O)C(CCS(C)(=O)=O)NC(C)=O (stereo unspecified),28µM*,6%[46.1 µM],1%,-2
CNS(=O)(=O)c1cc2c3c(cccc3c1)C(=O)NC2=O,-9%,37%,13µM*,-3
CCCCC(=O)Nc1cc(N(C)C)nc2ccccc12,8.9µM*,17%[46.1 µM],-6%,0
CCOc1cc(S(=O)(=O)NCCc2ccc(OC)c(OC)c2)c(OCC)cc1-n1cnnn1,-2%,-5%[46.1 µM],5%,3
COc1ccc(-c2c(-c3ccc(S(C)(=O)=O)cc3)sc3ccc(OC)cc23)cc1,4%,/,/,-1
